Bioassay records from PubChem.
14-3-3 PPI – modulators of 14-3-3 gamma protein binding, primary screen, biochemical, fluorescence polarization; 14-3-3 protein gamma (Homo sapiens), P61981; FP, 14-3-3gamma / TMR-pS259-Raf peptide binding; inhibition, % at 40 µM; 0.19% of 160,000 active; in the data active means inhibition above about 30%;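 further: 0% = protein plus tracer without compound and 100% = blank with tracer alone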
* = called active by the depositor. The sample as a whole holds a higher share of hits than the screen did.

SMILES | 14-3-3 PPI
Clc1ccc(CN2CCN(Cc3cccc(Cl)c3)CC2)cc1 | -12.2
O=c1c2ccccc2nc(C=Cc2cccc(F)c2)n1-c1cccc(F)c1 | -2.6
O=[N+]([O-])c1ccc(N2CCCC2)c2ccccc12 | -4.5
O=[N+]([O-])c1ccc(Cl)c2nonc12 | -36.8
O=[N+]([O-])c1ccc(N2CCCC2)c2nonc12 | 199.7*
